Data on 40 compounds can be found in PubChem BioAssay (Tox21).

“And” between values parts separate entries of the source, which are not always exact repeats. Equal values may be shown once. Inconclusive results are not listed. Entries that show only a call come without a potency. The source made the active and inactive calls. Calls follow the shape of the dose curve; as a rule, active = well fitted cell-killing curve with a large enough effect in the repeat runs; inconclusive = weak or mixed curves, or effect the other way; inactive = no such curve, though single readings can be large or run the other way.
Potency is read from the fitted curve at half-maximal effect.

This assay can be described thus: qHTS assay to identify small molecule agonists of the vitamin D receptor (VDR) signaling pathway - cell viability counter screen (AID 743224). Also: nearly all actives have a fitted effect of over 50% in size. The following applies: VDR-bla HEK293T viability, CellTiter-Glo luminescence, 16 h; series mostly up to 62.6 µM. From the text:
U.S. Tox21 Program National Center for Advancing Translational Sciences [NCATS] NIH Chemical Genomics Center [NCGC] U.S. Environmental Protection Agency [EPA] National Institutes of Environmental Health Sciences [NIEHS] National Toxicology Program [NTP] U.S. Food and Drug Administration [FDA] Tox21 Assay Overview: The vitamin D receptor (VDR), a member of nuclear hormone receptor superfamily, plays a critical role in calcium homeostasis and bone metabolism. It is also involved in cell differentiation and growth, and thrombogenicity. […] The cytotoxicity of the Tox21 compound library against the VDR-bla cell line was tested in parallel by measuring the cell viability using CellTiter-Glo assay (Promega, Madison, WI) in the same wells.
Tox21 Assay Protocol Summary: VDR-bla cells were dispensed at 2,000 cells/6 uL/well into black wall/clear-bottom 1536-well plates using a Multidrop Combi (Thermo Fisher Scientific, Waltham, MA) dispenser. After the assay plates were incubated at a 37C and 5% CO2 for 4 h, 23 nL of compounds dissolved in DMSO, positive controls or DMSO only was transferred to the assay plate by a Pintool station (Kalypsys, San Diego, CA). The plates were incubated at 37C and 5% CO2 for 16 h. After 1 uL of LiveBLAzerTM B/G FRET substrate was added using a Bioraptr Flying Reagent Dispenser (FRD) workstation (Beckman Coulter, Indianapolis, IN, USA), the plates were incubated at room temperature for 2 h, and fluorescence intensity was measured by an Envision plate reader (PerkinElmer, Shelton, CT). For cell viability readout that measures cytotoxicity, 3 ul/well of CellTiter-Glo reagent was added into the assay plates using a FRD. After 30 min incubation at room temperature, the luminescence intensity in the plates was measured using a ViewLux (PerkinElmer) plate reader.
`Cc1cnc2c(C(=O)O)c(Cl)ccc2c1`: the Potency result is “inactive”. Consider `Cc1ccc(C)c2ccccc12`, for which the Potency entry was “inactive”. In the case of `C#CC1(O)CCCCC1` it was “inactive”; in that of `CSC(=O)c1c(C(F)F)nc(C(F)(F)F)c(C(=O)SC)c1CC(C)C`, 43.4 µM (active); in that of `BrCCCBr`, “inactive”. As to `CCN(CC)C(=O)N[C@@H]1C=C2c3cccc4[nH]cc(c34)C[C@@H]2N(C)C1`, the Potency entry was “inactive”. In the case of `CNC(C)(C)Cc1ccccc1` it was “inactive”. The result for `O=[N+]([O-])C(Br)Br` reads “inactive”. The result for `Clc1ccc(C2(Cn3cncn3)OCCO2)c(Cl)c1` reads “inactive”. Consider `CCCCc1ccccc1`, for which the Potency result was “inactive”. In the case of `CCN1CCC2(CC1)COc1cc3c(cc12)N(C(=O)c1ccc(-c2ccc(-c4nnc(C)o4)cc2C)cc1)CC3` it was 35.9 µM (active); in that of `CN1C(=O)[C@@H](NC(=O)c2cc3ccccc3[nH]2)N=C(c2ccccc2)c2ccccc21`, “inactive”. The result for `CCCCON=O` reads “inactive”; that for `CCCCn1cc[n+](C)c1.[Cl][Fe-]([Cl])([Cl])[Cl]`, “inactive”. The result for `CN1CCc2cc3c(cc2C1O)OCO3` (stereo not given) reads “inactive”. Turning to `O=C(CCCCl)c1ccc(F)cc1`, the Potency entry was “inactive”.

For `C=C(C)C(=O)[O][Sn]([CH2]CCC)([CH2]CCC)[CH2]CCC`, the Potency is 0.49 µM (active). Regarding `c1cc[n+]2c(c1)-c1cccc[n+]1CC2`, the Potency entry was “inactive”. The result for `CCCCn1cc[n+](C)c1` (tested in a mixture with another compound) reads “inactive”.

Regarding `O.O.O.O.O.O.O.O=S(=O)([O-])[O-].[Co+2]`, the Potency result is “inactive”. In the case of `O=c1[nH]c2cc(Cl)ccc2n1C1CCNCC1` it was “inactive”; in that of `CCC[CH2][Sn]([CH2]CCC)([CH2]CCC)[CH2]CCC`, 38.9 µM (active); in that of `CN(C)C(=S)SSC(=S)N(C)C`, 85.9 nM (active) and 27.5 nM (active) and 188 nM (active).

Take `NC(=O)C(Cl)Cl`: the Potency result is “inactive”.

Turning to `CC(=O)[O-].CC(=O)[O-].[Co+2]`, the Potency entry is “inactive”. In the case of `Clc1cc(Cl)c(-c2cc(Cl)c(Cl)cc2Cl)cc1Cl` it was “inactive”; in that of `CC(C)(C)c1ccc(OP(=O)(Oc2ccccc2)Oc2ccccc2)cc1`, “inactive”. The result for `[O]=[Cr][O][Cr]=[O]` reads “inactive”; that for `CNC(=O)Oc1cc(C)cc(C(C)C)c1`, “inactive”; that for `Cc1ccc([N+](=O)[O-])[c]2c1[O][Hg]2`, 3.76 µM (active). The result for `COC(=O)c1cc(Oc2ccc(Cl)cc2Cl)ccc1[N+](=O)[O-]` reads “inactive”; that for `N#Cc1c[nH]cc1-c1cccc2c1OC(F)(F)O2`, “inactive”; that for `C[C@]12Cc3cn[nH]c3C[C@@H]1CC[C@@H]1[C@@H]2CC[C@@]2(C)[C@H]1CC[C@]2(C)O`, 29.8 µM (active). On to `CC[N+]1(CC)CCC(OC(=O)C(O)(c2ccccc2)c2ccccc2)C1` (stereo not given), for which the Potency entry is “inactive”. For the compound `Oc1cccc(Cl)c1Cl`, the Potency entry was “inactive”. The result for `CCN(CC)Cc1nccn1-c1ccc([N+](=O)[O-])cc1C(=O)c1ccccc1Cl` reads “inactive”. Consider `CCCCC/C=C\C/C=C\C/C=C\C/C=C\CCCC(=O)NCC(=O)O`, for which the Potency entry was “inactive”. The result for `COc1ccc2[nH]cc(CCN(C(C)C)C(C)C)c2c1` reads “inactive”; that for `O=C(N[C@H]1N=C(c2ccccc2F)c2cccc3c2N(CC3)C1=O)c1cc2ccccc2[nH]1`, “inactive”. The result for `CCCN` reads “inactive”.
